A selection: hits, their analogues and other compounds. The true share with any hit is near 28%.
Pyk2 oligo antag = antagonists of Pyk2 self-association, primary screen, Q293 cells, FERM NanoBiT luminescence, HTS; AID 1347419, 2020; actives 0.83% (n = 99,000); active compounds read low; Protein-tyrosine kinase 2-beta (Homo sapiens), Q14289; z-score (the deposit names both 25 µM and 10 µM);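 active = Z-score of -3 or lower, scaled per plate to the spread of control and sample wells; inactive = z-score above -3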;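 also: negative z-score means lost luminescence so less FERM oligomerization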
Target sequence (Q14289 whole entry, looked up): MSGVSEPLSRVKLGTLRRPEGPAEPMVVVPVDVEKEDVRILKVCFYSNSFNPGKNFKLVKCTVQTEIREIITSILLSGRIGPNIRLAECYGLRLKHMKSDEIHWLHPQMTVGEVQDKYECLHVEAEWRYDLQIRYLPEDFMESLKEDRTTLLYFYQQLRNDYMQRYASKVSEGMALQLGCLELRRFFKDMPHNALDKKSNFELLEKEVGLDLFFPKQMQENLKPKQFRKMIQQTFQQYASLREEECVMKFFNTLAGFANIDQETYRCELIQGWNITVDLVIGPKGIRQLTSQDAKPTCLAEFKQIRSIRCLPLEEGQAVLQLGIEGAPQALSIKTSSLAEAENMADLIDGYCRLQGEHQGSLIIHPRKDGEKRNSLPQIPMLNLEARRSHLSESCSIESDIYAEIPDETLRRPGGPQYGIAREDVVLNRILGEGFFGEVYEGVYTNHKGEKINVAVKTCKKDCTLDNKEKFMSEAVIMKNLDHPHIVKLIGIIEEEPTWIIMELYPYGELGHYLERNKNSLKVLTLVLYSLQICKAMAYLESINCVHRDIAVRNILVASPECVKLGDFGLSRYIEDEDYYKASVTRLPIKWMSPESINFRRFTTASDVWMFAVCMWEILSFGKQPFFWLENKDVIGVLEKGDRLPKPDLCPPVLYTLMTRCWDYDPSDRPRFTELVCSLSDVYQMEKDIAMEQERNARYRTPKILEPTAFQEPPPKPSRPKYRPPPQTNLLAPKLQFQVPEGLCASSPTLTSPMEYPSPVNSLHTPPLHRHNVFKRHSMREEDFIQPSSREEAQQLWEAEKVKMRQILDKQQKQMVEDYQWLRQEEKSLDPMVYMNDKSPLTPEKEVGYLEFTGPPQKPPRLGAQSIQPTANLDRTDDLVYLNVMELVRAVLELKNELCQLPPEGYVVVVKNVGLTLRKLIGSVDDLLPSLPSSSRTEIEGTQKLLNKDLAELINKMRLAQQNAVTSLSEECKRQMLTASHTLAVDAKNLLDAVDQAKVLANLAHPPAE
CYP2C19 act = human CYP2C19 activators, primary screen, biochemical, luminescence; Cytochrome P450 2C19 (Homo sapiens), P33261; recombinant CYP2C19, luciferin-H EGE luminescence; active compounds read high; 0 = fully inhibited enzyme, 1 = untreated enzyme; 96,000 tested, under 10 active; activation factor at 5 µM;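 active = activation factor of at least 2 at 5 µM in the primary screen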;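 also: 0 = wells with 2.5 mM tranylcypromine and 1 = vehicle-only wells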
CYP2C9 activ = human CYP2C9 activators, primary screen, biochemical, luminescence | AID 1024, 2008 | Cytochrome P450 2C9 (Homo sapiens), P11712 | activation factor at 5 µM | actives 1.4% (n = 96,000) | recombinant CYP2C9, luciferin-H conversion; active compounds read high; factor 1 = untreated enzyme, 0 = blocked;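 active = activation factor of 2 or more for CYP2C9 at a 5 µM dose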;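 also: 0 = sulfaphenazole-blocked wells and 1 = vehicle-only wells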
CYP2C9 inh = blockers of cytochrome P450 2C9 activity – biochemical, luminescence, ADME assay, primary screen; P11712; AID 777, 2007; CYP2C9 Supersomes, luciferin-H conversion; actives 20% (n = 96,000); inhibition, % at 5 µM;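 active = blocking of liver enzyme CYP2C9 beyond about 50% at 5 µM, limit read from the data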
CYP2C19 inh = blockers of cytochrome P450 2C19 activity – biochemical, luminescence, ADME assay, primary screen | P33261 | CYP2C19 Supersomes, luciferin-H EGE luminescence, 30 min | inhibition, % at 5 µM | actives 21% (n = 96,000);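 active = CYP2C19 inhibition above a set limit at 5 µM in the primary screen, cut at about 50% in these data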;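 also: plate controls were negative control wells for no effect and 2.5 mM tranylcypromine positive control for full effect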
Active calls of the source: *.

CC(=O)Nc1ccc2nc(SCC(=O)Nc3ccc(N4CCOCC4)c(Cl)c3)sc2c1 was read as Pyk2 oligo antag -2.2, CYP2C19 act 0.6, CYP2C9 activ 0.2, CYP2C9 inh 76* and CYP2C19 inh 45.
Screening CCn1c(SCC(N)=O)nc2c1c(=O)n(C)c(=O)n2C returned Pyk2 oligo antag 0.13, CYP2C19 act 1.2, CYP2C9 activ 1.1, CYP2C9 inh -13 and CYP2C19 inh -15.
Screening Cc1cccc(NC(=O)c2cc(S(=O)(=O)c3ccccc3)ccc2Cl)c1 returned Pyk2 oligo antag -0.23, CYP2C19 act 0.2, CYP2C9 activ 0.1, CYP2C9 inh 94* and CYP2C19 inh 80*.
`CC1CC1C(=O)OCC(=O)NCc1ccccc1Cl` (stereo not drawn) gave Pyk2 oligo antag 0.16, CYP2C19 act 0.1, CYP2C9 activ 0.9, CYP2C9 inh 8 and CYP2C19 inh 88*.
Screening COc1ccccc1S(=O)Cc1ccc(C(=O)NCCc2ccc(Cl)cc2)o1 (stereo not drawn) returned CYP2C19 act 0.4, CYP2C9 activ 0.4, CYP2C9 inh 65* and CYP2C19 inh 62*.
Cc1cc(NC(=O)CCCC(=O)NCc2cccs2)no1 was read as Pyk2 oligo antag -0.34, CYP2C19 act 0.9, CYP2C9 activ 1, CYP2C9 inh -1 and CYP2C19 inh 13.
Screening COc1cccc(CN2CCCN(S(=O)(=O)c3ccc(Br)cc3)CC2)c1 returned Pyk2 oligo antag 1.2, CYP2C19 act 0.2, CYP2C9 activ 1, CYP2C9 inh 0 and CYP2C19 inh 79*.
For COc1ccc(C2(NC(C)=O)CCN(C(=O)c3cccs3)CC2)cc1 the results were Pyk2 oligo antag -0.14.
Cc1ccc(C(C)C)c(OCC(O)CN2CCN(CCO)CC2)c1 (stereo not drawn) was read as Pyk2 oligo antag -0.8.
CC(C)(C)NC(=O)c1ccnc(C(C)(C)C)c1 was read as Pyk2 oligo antag 0.76, CYP2C19 act 0.5, CYP2C9 activ 1, CYP2C9 inh -3 and CYP2C19 inh 52*.
`CCCn1c(CN(Cc2ccccc2)Cc2ccccc2)nc2c1c(=O)n(C)c(=O)n2C` gave CYP2C19 act 0.9, CYP2C9 activ 0.1, CYP2C9 inh 87* and CYP2C19 inh 8.
Screening CC(=O)N(C)c1ccc(NC(=O)c2cnn(C)c2)cc1 returned Pyk2 oligo antag -0.08, CYP2C19 act 0.9, CYP2C9 activ 0.9, CYP2C9 inh 9 and CYP2C19 inh 11.
For Nc1cc(-c2ccccc2)nn1S(=O)(=O)c1ccc(F)cc1 the results were CYP2C19 act 0, CYP2C9 activ 0, CYP2C9 inh 97* and CYP2C19 inh 100*.
For COC(=O)c1[nH]c2cccc(OC)c2c1NC(=O)C(C)N1CCC(C)CC1 (stereo not drawn) the results were CYP2C19 act 0.8, CYP2C9 activ 2.3*, CYP2C9 inh -125 and CYP2C19 inh 18.
Screening CCOc1ccc2nc(NC(=O)CSc3nc(SC)ns3)sc2c1 returned Pyk2 oligo antag -0.94, CYP2C19 act 1.1, CYP2C9 activ 1, CYP2C9 inh 4 and CYP2C19 inh -9.
`O=c1ccc(NS(=O)(=O)c2ccccc2)cn1Cc1ccc(Cl)c(Cl)c1` gave Pyk2 oligo antag -0.37, CYP2C19 act 0, CYP2C9 activ 0.2, CYP2C9 inh 79* and CYP2C19 inh 98*.
For COc1ccc(OC)c(C(=O)c2coc3ccc(O)cc23)c1 the results were Pyk2 oligo antag -1.4, CYP2C19 act 0.3, CYP2C9 activ 0.3, CYP2C9 inh 73* and CYP2C19 inh 70*.
For CN(Cc1ccccc1)C(=O)COC(=O)c1ccccc1NS(=O)(=O)c1cccc(N)c1 the results were Pyk2 oligo antag -0.67.
For Clc1ccc(Nc2nc(-c3ccncc3)cs2)cc1 the results were Pyk2 oligo antag -0.34.
For CCOC(=O)CN(C(=O)CSc1nnc(-c2ccc(OC)c(OC)c2)o1)c1ccc(F)cc1 the results were Pyk2 oligo antag -0.52, CYP2C19 act 0.9, CYP2C9 activ 0.6, CYP2C9 inh 38 and CYP2C19 inh 13.
Screening COC(=O)c1ccccc1NC(=O)c1ccco1 returned Pyk2 oligo antag -0.45, CYP2C19 act 0.9, CYP2C9 activ 1.2, CYP2C9 inh -22 and CYP2C19 inh 15.
Cc1ccc(CN2C(=O)CCC2C(=O)NCc2ccco2)cc1 (stereo not drawn) was read as Pyk2 oligo antag -0.28, CYP2C19 act 0.8, CYP2C9 activ 1, CYP2C9 inh 2 and CYP2C19 inh 18.
For Cc1ccc(SCc2nc3ccccc3[nH]2)cc1 the results were Pyk2 oligo antag 0.12, CYP2C19 act 0.1, CYP2C9 activ 0.5, CYP2C9 inh 50 and CYP2C19 inh 89*.
Screening CC(=O)N(CN1C(=O)CCC1=O)c1cccc(Cl)c1 returned Pyk2 oligo antag 0.21.
Screening O=C(O)C1CCCCC1C(=O)Nc1ccc(Cl)cc1Cl (stereo not drawn) returned Pyk2 oligo antag 1.5, CYP2C19 act 0.6, CYP2C9 activ 0.8, CYP2C9 inh 22 and CYP2C19 inh 37.
For Cc1ccc([N+](=O)[O-])cc1NC(=S)NC(=O)CC(C)(C)C the results were Pyk2 oligo antag -0.87, CYP2C19 act 0.7, CYP2C9 activ 0.2, CYP2C9 inh 85* and CYP2C19 inh 27.
CCN1CCN(c2ncnc3c2sc2nc(N4CCOCC4)c4c(c23)CCC4)CC1 was read as Pyk2 oligo antag -0.38, CYP2C19 act 0.3, CYP2C9 activ 0.5, CYP2C9 inh 54* and CYP2C19 inh 73*.
O=C(N/N=C/C1C(c2ccccc2)C1(Cl)Cl)c1cccc(Br)c1 (stereo not drawn) was read as Pyk2 oligo antag -1.1, CYP2C19 act 0.8, CYP2C9 activ 0.3, CYP2C9 inh 70* and CYP2C19 inh 18.
Screening CC(C)NC(=O)COc1ccc(Cl)cc1Cl returned Pyk2 oligo antag 0.24, CYP2C19 act 0.5, CYP2C9 activ 0.9, CYP2C9 inh 10 and CYP2C19 inh 46.
For O=C(O)c1cccc(N2CCCCS2(=O)=O)c1 the results were Pyk2 oligo antag 0.43, CYP2C19 act 1.2, CYP2C9 activ 1.3, CYP2C9 inh -26 and CYP2C19 inh -17.
N#CC1=C(SCC(=O)c2ccc(Cl)cc2)NC2=C(C(=O)CCC2)C1c1ccco1 (stereo not drawn) was read as Pyk2 oligo antag -0.26, CYP2C19 act 0, CYP2C9 activ 0, CYP2C9 inh 97* and CYP2C19 inh 99*.
`CCCCCOC(=O)c1ccccc1C(=O)O` gave Pyk2 oligo antag 0.32, CYP2C19 act 0.9, CYP2C9 activ 0.8, CYP2C9 inh 20 and CYP2C19 inh 9.
Nc1nnc(SCCOc2cccc(Br)c2)s1 was read as Pyk2 oligo antag -1.4, CYP2C19 act 0.1, CYP2C9 activ 0.5, CYP2C9 inh 46 and CYP2C19 inh 92*.

Bioassay records deposited in PubChem by Sanford-Burnham Center for Chemical Genomics.
